Hits are enriched below; roughly 5.8% of the tested compounds scored in any of these assays.
KB-3-1 cytotox – KB-3-1 parental cell cytotoxicity; KB-3-1 viability, CellTiter-Glo ATP luminescence, 72 h; Potency, µM (top dose mostly 46.1 µM), actives largely listed as cytotoxic; 1.4% of 400,000 active; AID 1347075; also: % is scaled to controls: 0 for no effect and ±100 for the full control effect; nearly all actives have a fitted effect of over 60% in size
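72 h, 37 °C compound treatment of KB-3-1 parental cells; CellTiter-Glo added, 10 min, luminescence read. Data corrected against DMSO-only plates and normalized before curve fitting.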
KB-V1 cytotox – kills drug-selected multidrug resistant KB-V1 cells | KB-V1 MDR cells viability, CellTiter-Glo, 72 h | Potency, µM (top dose mostly 46.1 µM), actives largely listed as cytotoxic | 3.4% of 400,000 active | AID 1347076; also: % is scaled to controls: 0 for no effect and ±100 for the full control effect; nearly all actives have a fitted effect of over 60% in size
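Cells of the MDR subline KB-V1 are plated, dosed with compound at multiple concentrations, and incubated 72 h at 37 degrees C; CellTiter-Glo is then added and luminescence read after 10 min.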
ALOX12 inh – ALOX12 (human) lipoxygenase inhibition | AID 1671190 | purified 12hLO, xylenol orange hydroperoxide absorbance | Potency, µM (series often up to 108 µM), without a hit: at the highest dose activity change, negative = inhibition, hits mostly inhibitors | 1.1% of 580,000 active | P18054; also: % is scaled to controls: 0 for no effect and ±100 for the full control effect
Target sequence (P18054 whole entry, looked up): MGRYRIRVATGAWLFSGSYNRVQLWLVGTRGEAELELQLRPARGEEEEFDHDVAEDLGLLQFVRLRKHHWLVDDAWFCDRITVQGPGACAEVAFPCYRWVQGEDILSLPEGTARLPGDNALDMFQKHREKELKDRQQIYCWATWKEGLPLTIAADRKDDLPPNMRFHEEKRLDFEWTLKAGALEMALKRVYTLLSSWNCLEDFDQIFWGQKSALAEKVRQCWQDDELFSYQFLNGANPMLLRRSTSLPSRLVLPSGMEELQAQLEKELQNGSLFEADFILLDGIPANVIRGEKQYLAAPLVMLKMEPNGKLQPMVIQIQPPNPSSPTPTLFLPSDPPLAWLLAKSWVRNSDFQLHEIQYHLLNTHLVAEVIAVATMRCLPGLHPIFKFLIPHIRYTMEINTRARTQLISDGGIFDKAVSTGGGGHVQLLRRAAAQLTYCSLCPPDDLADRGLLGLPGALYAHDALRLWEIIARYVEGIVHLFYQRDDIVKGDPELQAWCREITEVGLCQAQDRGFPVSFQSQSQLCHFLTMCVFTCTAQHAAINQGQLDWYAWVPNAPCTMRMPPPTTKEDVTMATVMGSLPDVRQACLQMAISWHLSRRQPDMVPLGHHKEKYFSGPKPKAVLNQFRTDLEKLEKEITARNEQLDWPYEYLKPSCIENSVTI
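Purified human 12hLO (150 nM final) in 25 mM Hepes, 0.01% Triton X-100, pH 7.0 was preincubated 15 min at room temperature with compound. Then 40 uM arachidonic acid was added, 30 min. Hydroperoxide was read by Fe-XO absorbance ratio 573/405 nm.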
PINK1 expr mod – PINK1 expression modulation; Potency, µM (top dose mostly 76.6 µM), without a hit: at the top dose activation (PINK1 increase), usual class: activators; PINK1 immunofluorescence, high-content cytometry, 24 h; AID 624263; 0.2% of 410,000 active; active = well fitted activation curve with a large enough effect; inconclusive = small, poorly fitted or top-dose-only effect; cell line not stated here; also: % of control where 0% means no effect; nearly all actives have a fitted effect of over 65% in size
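Fluorescence from anti-PINK1 antibody, together with nuclear and cell stains, was scanned on a laser-scanning cytometer. Before staining, stable-line cells were incubated 24 hours with compounds at 5 concentrations; primary antibody 12 h at 10 degrees C.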
SW480 rerep – inducers of DNA re-replication in SW480 colon cancer cells | SW480 DNA re-replication, Hoechst DNA content imaging, 48 h | Potency, µM (top dose mostly 46.1 µM), for the others: at the top dose re-replication activation, most hits filed as activators | 1.8% of 340,000 active | AID 624297; also: % of control where 0% means no effect; nearly all actives have a fitted effect of over 55% in size
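Quantitative HTS format with DMSO vehicle controls; 48 hr drug incubation at 37 C, then 40 min Hoechst staining and scanning imager measurement at 405 nm excitation.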
MCF10A rereplic – inducers of DNA re-replication in MCF 10A breast cells. MCF 10A DNA re-replication, Hoechst nuclear intensity, 48 h. Potency, µM (highest dose often 46.1 µM), for the others: at the highest dose activity, positive = re-replication, hits mostly activators. 2.9% of 350,000 active. AID 624296; also: % of control where 0% means no effect; nearly all actives have a fitted effect of over 50% in size
Starred values were filed as active, the others as inactive; i = inactive; ? = inconclusive; nt = no result given; ! = repeats disagree; [ ] = remark or other dose. Unless noted, calls follow the shape of the dose curve; as a rule, active = well fitted curve in the direction sought with a large enough effect; inconclusive = small, poorly fitted or top-dose-only effect, or another doubt; inactive = no such curve, though single readings can be large; an effect the other way counts as inactive or inconclusive. Potency is read from the fitted curve at half-maximal effect.

SMILES | KB-3-1 cytotox | KB-V1 cytotox | ALOX12 inh | PINK1 expr mod | SW480 rerep | MCF10A rereplic
N#Cc1c(-c2ccc(F)cc2)c(-c2ccc(F)cc2)nn(CCO)c1=O | 3.66µM* | 8.2µM* | 12.1% | ? | 3.26µM* | 5.8µM*
Cc1ccc(-c2csc(NC(=O)/C=C/c3cccs3)n2)cc1C | ? | 9.2µM* | -10.7% | 2.7% | 9.5% | ?
CCC(C)NC(=O)c1ccc2nc(-c3cccs3)c(-c3cccs3)nc2c1 (stereo unspecified) | 10.3µM* | i | nt | 0.8% | nt | nt
CCN1C(=O)[C@H]2[C@@H](c3ccc(OC)cc3)N[C@]3(CCCN(Cc4ccc(C(F)(F)F)cc4)C3=O)[C@H]2C1=O | i | i | 31.6µM* | 2.3% | nt | nt
CCCCC(=O)Nc1cccc(NC(=O)c2ccc(Br)o2)c1 | i | 11.6µM* | 1.5% | -0.1%[38.3 µM] | 1.1% | -1.2%
O=C(CN(C1CC1)S(=O)(=O)c1ccc(S(=O)(=O)NC2CCCCC2)cc1)Nc1ccccc1 | ? | i | 0.9% | -2.2% | ? | 9.1%
CC1CCN(C(C)CNC(=O)Cc2coc(-c3ccccc3)n2)CC1 (stereo unspecified) | nt | nt | 26.3% | nt | nt | nt
Cn1c(C(=O)Nc2ccc3c(c2)OCCO3)cc2sccc21 | i | 14.6µM* | -1.9% | 8.0%[38.3 µM] | 9.2% | -0.8%
O=C(Nc1ccc(Cl)c([N+](=O)[O-])c1)C(Sc1ccccc1)c1ccccc1 (stereo unspecified) | 25.9µM* | ? | -20.3% | 14.5% | 12.7% | ?
COC(=O)C1=CN(c2ccc(Oc3ccccc3)cc2)C(N)=C(C#N)C1c1ccccc1 (stereo unspecified) | i | ? | ? | nt | nt | nt
COc1ccccc1/C=C1\SC(=S)N(NS(=O)(=O)c2ccc(C)cc2)C1=O | i | i | 35.5µM* | -1.1% | -4.5% | 16.9%
COc1cc(F)ccc1-c1ccc(=O)n(Cc2ccc(F)cc2Cl)n1 | nt | nt | -1.3% | nt | nt | nt
Fc1cccc(-c2cc3nc4c(c(N5CCOCC5)n3n2)CCCC4)c1 | i | 25.9µM* | -8.4% | 2.9%[38.3 µM] | -2.1% | -2.7%
O=c1[nH]ncc(NCCc2ccccc2)c1Cl | ? | 8.2µM* | 2.1% | 0.1% | -4.2% | -3.5%
CCCc1nc2sc3c(SCC(=O)NCc4ccco4)ncnc3c2c2c1CCC2 | ? | 11.6µM* | 21.0% | ? | 14.6µM* | 9.2µM*
CC(=O)c1ccc(OCC(=O)c2cc(C)n(-c3ccc4c(c3)OCO4)c2C)cc1 | ? | 8.2µM* | 0.4% | 0.8% | 2.5% | 5.9%
Cc1c(Cc2ccccc2)sc(/N=C/c2c(O)ccc3ccccc23)c1C(N)=O | i | ? | nt | ? | ? | 11.6µM*
CCOc1ccc(-c2cn3ccccc3n2)cc1[N+](=O)[O-] | i | ? | -14.2% | 0.7% | ? | 20.6µM*
N#CCOc1ccc2c(=O)c(-c3ccccc3)c(C(F)(F)F)oc2c1 | nt | nt | -2.7% | nt | nt | nt
COC(=O)c1ccc2nc(-c3ccc(Cl)cc3)c(CC3CCCCC3)n2c1 | ? | 16.4µM* | -26.8% | 1.7% | nt | nt
Cc1nc2cc(NC(=O)c3ccccc3Cl)ccc2o1 | nt | nt | -1.1% | nt | nt | nt
CCOc1ccc(C2CC(=O)NC3=C2C(=O)CCC3)cc1 (stereo unspecified) | i | i | 0.0% | 0.4% | -3.7% | -1.9%
COc1cc(OC)cc(-c2c(-c3ccc(F)cc3)c3cc(-c4cnc(OC)nc4)ccc3n2C)c1 | i | ? | -7.1% | -0.1% | -3.1% | 9.0%
CCc1ccc(Cl)c(CC)c1NC(=O)C1CC2CCC(C1)C21SCCS1 (stereo unspecified) | nt | nt | 2.4% | nt | nt | nt
O=C(c1cn(-c2ccccc2)nc1-c1cccnc1)N1CCN(c2ccccc2O)CC1 | nt | nt | -22.4% | nt | nt | nt
SMILES | KB-3-1 cytotox | KB-V1 cytotox | ALOX12 inh | PINK1 expr mod | SW480 rerep | MCF10A rereplic
COc1cccc(OCCn2cc(C=O)c3ccccc32)c1 | i | i | 0.0% | 2.6% | 3.0% | 6.6%
FC(F)(F)c1cc(-c2ccc(Cl)cc2)nc(NCc2cccnc2)n1 | i | ? | 12.4% | 27.5%[38.3 µM] | ? | 16.4µM*
Cc1ccc([C@H]2N[C@]3(CCCN(Cc4ccc(F)cc4)C3=O)[C@H]3C(=O)N(Cc4ccccc4)C(=O)[C@@H]23)cc1 | i | i | 14.1µM* | 1.2% | nt | nt
CCOCCCNC(=O)C1CCN(S(=O)(=O)c2c(C)noc2/C=C\c2ccc(OC)cc2)CC1 | i | 18.4µM* | 0.0% | ? | 5.0% | 10.9%
CC(C)(C)S(=O)N1Cc2cc(C(=O)N3CCOCC3)nc(-c3cccc(Br)c3)c2[C@H]1CCO (stereo partly specified) | i | i | 5.01µM* | 5.3% | nt | nt
FC(F)(F)c1cc(Cl)c2nc(-c3ccccc3)cn2c1 | i | i | 0.0% | 1.4% | 0.9% | 14.6µM*
O=C(c1cnc(Cc2c[nH]c3ccccc23)c(I)c1)N1CCOCC1 | nt | nt | 20µM* | nt | nt | nt
CN(Cc1cn(C)c2ccccc12)C(=S)Nc1cc(F)cc(F)c1 | ? | 18.4µM* | -9.9% | -0.6% | -57.4% | -64.9%
CCSc1nnc(NC(=O)c2nc(-c3ccccc3)n(-c3ccccc3)n2)s1 | i | ? | -0.3% | -1.1% | -8.8% | 10.3µM*
CCCCNC(=O)CSc1nc2ccccc2n1S(=O)(=O)c1ccc(Br)cc1 | i | i | -2.9% | 1.0% | 2.0% | -41.0%
Cc1ccc2nc(NCc3ccccc3)[nH]c2c1 | 5.17µM* | 5.8µM* | -0.6% | 13.2% | 5.17µM* | ?
CCc1ccc(NC(=O)Cn2c(-c3ccccc3)nc(C)c(CCO)c2=O)cc1 | nt | nt | -0.9% | nt | nt | nt
CCN(CC)CCCNc1nc2cc(OC)c(OC)cc2c2nc(-c3ccccc3)nn12 | 23.1µM* | 16.4µM* | nt | -4.4% | ? | ?
COCc1nnc(NC(=O)Cn2ccc3ccc(Br)cc32)s1 | nt | nt | 24.0% | nt | nt | nt
Nc1nc2nc(-c3cccs3)cc(C(F)(F)F)n2n1 | i | i | i | 0.3% | ? | 20.6µM*
CCCCOC(=O)c1ccc(NC(=S)N2CCN(c3ncc4c(=O)c(C(=O)O)cn(CC)c4n3)CC2)cc1 | i | ? | 0.0% | 28.2µM* | ? | 3.7%
COc1ccc(OC)c(CCNC(=O)c2ccc(Cl)c(N3C(=O)CCS3(=O)=O)c2)c1 | nt | nt | -4.8% | nt | nt | nt
Cc1ccc(C(=O)/C=C/c2sccc2C)cc1 | nt | nt | -8.7% | nt | nt | nt
Cc1ccc(NS(=O)(=O)c2cc(Br)cc3c2N(C(=O)C2CC2)CC3)cc1C | nt | nt | -11.6% | 2.5% | nt | nt
O=C(OC1CCCCC1)c1ccc(NC(=O)c2ccco2)cc1 | i | i | ? | 15.9% | 11.2% | 14.6µM*
O=c1cc(N2CCCCC2)c(-c2ccccc2)nn1Cc1cccc(Cl)c1 | i | i | -13.8% | 13.2% | 5.6% | 20.6µM*
N#Cc1nc(COc2ccccc2)oc1NCc1ccccc1Cl | nt | nt | -19.1% | nt | nt | nt
C=CCNc1nc(N2CCCC2)nc2ccccc12 | ? | i | 8.3% | 0.3% | -3.0% | 0.9%
O=C1NCCN(Cc2ccoc2)C1CC(=O)N(CCO)Cc1ccccc1 (stereo unspecified) | i | i | -9.8% | -1.5% | 18.4µM* | -5.0%
S=C(NNC(=S)NC1CCCCC1)NC1CCCCC1 | nt | nt | -8.2% | nt | nt | nt
COc1cc(NC(=O)C2(n3cnnn3)CCCCC2)cc(OC)c1OC | nt | nt | 59.9% | nt | nt | nt

Compound activity as filed in PubChem BioAssay.
